{
  "source": "PubChem BioAssay (NCATS)",
  "note": "Values joined by “and” are separate entries in the source; they are usually repeats but may differ in a detail not shown here. Identical values can stand only once. Inconclusive results are not listed. Active and inactive are the calls of the source. Calls come from the whole dose curve; as a rule, active = well fitted activation curve with a large enough effect in the signal ratio; inconclusive = small, poorly fitted or top-dose-only effect, or a change in a side signal; inactive = flat fitted curve, though single readings scatter; the % refers to the signal ratio. Potency is the fitted concentration of half-maximal effect.",
  "data": [
    {"test": "qHTS assay for small molecule activators of the nuclear factor-kappa B (NF-kB) signaling pathway (AID 651749); for activation: series mostly up to about 77 µM; % of control where 0% means no effect", "conditions": "NF-kB-bla ME-180 cells, beta-lactamase FRET ratio, 16 h; activation: hits give high values", "from_the_text": "National Center for Advancing Translational Sciences [NCATS] NIH Chemical Genomics Center [NCGC] U.S. Environmental Protection Agency [EPA] National Institutes of Environmental Health Sciences [NIEHS] National Toxicology Program [NTP] Assay Overview: Transcription factors and their stimulated target gene expression play pivotal roles across many cellular processes including responses to environmental stimuli. Proper regulation of associated pathways is critical to maintain cell health and function. Constitutive activation of transcription factor pathways has been implicated in tumors as it may block cellular functions such as apoptosis and lead to invasion and metastasis. One important transcription factor that stimulates gene expression in response to cytokines, UV radiation, and other stimuli is nuclear factor-kappa B (NF-kB). To measure activation of the NF-kB pathway, the NF-kB-bla ME-180 cell line stably expressed beta-lactamase reporter gene under the regulation of a NF-kB response element was obtained from Invitrogen. This assay allows measurement of the NF-kB pathway activity induced by compounds in a ME-180 cell line. This system quantitates NF-kB activity using a FRET-based assay system where beta-lactamase expression disrupts FRET, allowing for fluorescent measurement of activity.\nAssay Protocol Summary: For toxicology screening, 2,000 cells in 5 uL/well were dispensed into black, clear-bottom 1536-well plates using a Multidrop Combi (Thermo Scientific) dispenser. Following transfer of 23 nL compound or DMSO vehicle by a pin tool, the plates were incubated 16 hr at 37C and 5% CO2.", "values": [
      {"smiles": "CC1(C)[C@@H]2CC[C@@]1(C)C(=O)C2", "activation": "-0.497% (inactive)"},
      {"smiles": "Oc1cccc(O)c1", "activation": "-1.45% (inactive)"},
      {"smiles": "NCCNCCNCCNCCN", "activation": "-1.8% (inactive) and -0.273% (inactive)"},
      {"smiles": "NC(=O)N/N=C/c1ccc([N+](=O)[O-])o1", "activation": "-2.02% (inactive) and 0.212% (inactive)"},
      {"smiles": "Nc1ccc(S(=O)(=O)Nc2nccs2)cc1", "activation": "0.351% (inactive)"},
      {"smiles": "C[C@]12CC[C@@H]3c4ccc(O)cc4CC[C@H]3[C@@H]1CCC2=O", "activation": "-1.43% (inactive)"},
      {"smiles": "CCCc1c(OCCCCc2nn[nH]n2)ccc(C(C)=O)c1O", "activation": "-0.919% (inactive)"},
      {"smiles": "COc1ccccc1O", "activation": "-1.13% (inactive) and -0.291% (inactive) and -0.304% (inactive)"},
      {"smiles": "C[C@]12C[C@H](O)[C@H]3[C@@H](CCC4=CC(=O)CC[C@@]43C)[C@@H]1CC[C@@H]2C(=O)CO", "activation": "-1.35% (inactive) and 0.404% (inactive)"},
      {"smiles": "COc1ccc(Cl)cc1C(=O)NCCc1ccc(S(=O)(=O)NC(=O)NC2CCCCC2)cc1", "activation": "-2.47% (inactive)"},
      {"smiles": "CC(O)COc1ccccc1", "note": "(centres undefined)", "activation": "-2.71% (inactive)"},
      {"smiles": "CC1=C(/C=C/C(C)=C/C=C/C(C)=C/C(=O)O)C(C)(C)CCC1", "activation": "-2.87% (inactive) and -2.33% (inactive)"},
      {"smiles": "CC(O)CN(CCN(CC(C)O)CC(C)O)CC(C)O", "note": "(centres undefined)", "activation": "-0.0736% (inactive)"},
      {"smiles": "Cc1cccc(Nc2cc(Cl)nc(SCC(=O)O)n2)c1C", "activation": "3.82% (inactive)"},
      {"smiles": "Cc1c(O)cccc1C(=O)N[C@@H](CSc1ccccc1)[C@H](O)CN1C[C@H]2CCCC[C@H]2C[C@H]1C(=O)NC(C)(C)C", "activation": "4.91% (inactive)"},
      {"smiles": "CCCCC(CC)COC(=O)c1ccccc1O", "note": "(centres undefined)", "activation": "-1.39% (inactive)"},
      {"smiles": "O=S(=O)(O)NC1CCCCC1", "activation": "-0.941% (inactive)"},
      {"smiles": "CC(CN1c2ccccc2Sc2ccccc21)N(C)C", "note": "(centres undefined)", "Potency": "25.1 µM (active)"},
      {"smiles": "CNC(=O)Oc1ccc2c(c1)[C@]1(C)CCN(C)[C@@H]1N2C", "activation": "1% (inactive)"}
    ]}
  ]
}
